From ChEMBL document CHEMBL3988442, “University of Dundee, Small-Polar-MMV Screening Library” (2021) come the findings set out here.

The target of the assay is T1, Tyrosyl-tRNA synthetase, putative (Trypanosoma cruzi (strain CL Brener)) (UniProt Q4DSP6).
T1 sequence (whole entry): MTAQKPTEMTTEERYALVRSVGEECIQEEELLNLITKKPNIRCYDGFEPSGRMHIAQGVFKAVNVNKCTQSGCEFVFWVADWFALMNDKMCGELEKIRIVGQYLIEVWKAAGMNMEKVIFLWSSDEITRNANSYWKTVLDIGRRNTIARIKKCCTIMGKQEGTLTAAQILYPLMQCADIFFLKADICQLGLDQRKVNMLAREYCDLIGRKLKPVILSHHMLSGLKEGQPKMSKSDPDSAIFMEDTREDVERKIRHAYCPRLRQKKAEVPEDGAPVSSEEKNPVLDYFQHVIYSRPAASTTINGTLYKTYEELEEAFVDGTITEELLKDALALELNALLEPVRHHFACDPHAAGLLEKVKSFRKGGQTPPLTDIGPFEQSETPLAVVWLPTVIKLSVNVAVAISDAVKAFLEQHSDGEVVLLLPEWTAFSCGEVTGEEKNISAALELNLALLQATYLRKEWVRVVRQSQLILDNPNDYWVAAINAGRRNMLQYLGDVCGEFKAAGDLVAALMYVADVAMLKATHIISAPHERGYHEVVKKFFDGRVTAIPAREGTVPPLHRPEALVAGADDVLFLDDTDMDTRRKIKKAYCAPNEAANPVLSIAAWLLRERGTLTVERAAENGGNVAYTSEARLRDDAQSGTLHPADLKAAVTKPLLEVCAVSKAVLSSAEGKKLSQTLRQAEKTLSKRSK
Kind of assay: Trypanosoma cruzi tyrosyl tRNA synthetase (TcYRS) SOP. In kind it is functional. Further details: scale not given: direction of the effect not stated beside the values. As to conditions: 30 µM.
On to `CCN(CC)C(=O)c1ccn(COc2cc(C)cc(C)c2)n1`, for which the Percent Effect was 12.8%.

On to `Cc1cc(C(=O)N2C[C@@H]3COC[C@]3(c3nnc(C4CC4)o3)C2)on1`, for which the Percent Effect is 5%.

Turning to `COC(=O)c1ccc(N2CCN(CCN3CCOCC3)C(C)C2)cc1` (centres undefined), the Percent Effect came out at 13.6%.

Take `Cc1ccc(N2CCCC(NCc3cscn3)C2)nn1` (centres undefined): the Percent Effect worked out at 23.5%.

Consider `Cc1noc2ncc(C(=O)N(CC3CCOC3)C3CC3)cc12` (centres undefined), for which the Percent Effect worked out at 4.88%.

On to `Cc1cnn(CC2CCCN2c2nn3cc(C)nc3s2)c1` (centres undefined), for which the Percent Effect came to 15.2%.

For `CCC(NC(=O)C1CCN(S(C)(=O)=O)CC1)c1ccc(OC)c(C)c1` (centres undefined), the Percent Effect was 1.24%.

As to `CNC(=O)[C@@]12CCC3(CCN(S(C)(=O)=O)CC3)[C@@H]1CN(S(C)(=O)=O)C2`, the Percent Effect was found to be 11.1%.

With `Cc1ccc(C(=O)N2CCN(CCCSCC#N)CC2)o1`, the Percent Effect worked out at 11.1%.

Consider `CC(=O)N(Cc1ncc(C)o1)C1CCN(CCNC2CCCCC2)C1` (centres undefined), for which the Percent Effect is -3.7%.

Regarding `Cc1cnc(CN(C)CC2CCCN2c2cccnn2)cn1` (centres undefined), the Percent Effect stood at 25.9%.

As for `Cc1cnn(CC2CCCN2C(=O)c2cnc3n[nH]c(C)c3c2)c1` (centres undefined), the Percent Effect came to 20.2%.

On to `CC(=O)c1cccc(S(=O)(=O)N2CSCC2C(=O)NCC(F)(F)F)c1` (centres undefined), for which the Percent Effect came out at 22.8%.

Consider `CCCN(Cc1ccccc1)Cn1nc(C)c2c(C)onc2c1=O`, for which the Percent Effect came to 18.5%.

As to `CN1CCCC(Cc2ccnc3ccncc23)CC1` (centres undefined), the Percent Effect is -1.3%.

For `N#Cc1ccccc1CN1C[C@@H]2CC[C@H](C1)N(Cc1cscn1)C2=O`, the Percent Effect was -14.6%.

Turning to `CSc1ncc(C(=O)N2C[C@H]3CC[C@@H]2CN(Cc2ccccc2)C3)cn1`, the Percent Effect is 10%.

With `N#CCSCCCN1CCCN(C(=O)c2ccccc2)CC1`, the Percent Effect came out at 3.7%.

As to `Cc1nn(C)c(N2CCOCC2)c1CNC(C)c1ccco1` (centres undefined), the Percent Effect worked out at 20.5%.
